D2 antag = D2 dopamine receptor (human) antagonism; P14416; HEK293 TREx D2 cells, calcium flux, dopamine EC80; inhibition, % at 10 µM; 2% of 340,000 active; AID 485344; in the data active means inhibition above about 30%; inactive means below that, where a call was filed
Target sequence (P14416 whole entry, looked up): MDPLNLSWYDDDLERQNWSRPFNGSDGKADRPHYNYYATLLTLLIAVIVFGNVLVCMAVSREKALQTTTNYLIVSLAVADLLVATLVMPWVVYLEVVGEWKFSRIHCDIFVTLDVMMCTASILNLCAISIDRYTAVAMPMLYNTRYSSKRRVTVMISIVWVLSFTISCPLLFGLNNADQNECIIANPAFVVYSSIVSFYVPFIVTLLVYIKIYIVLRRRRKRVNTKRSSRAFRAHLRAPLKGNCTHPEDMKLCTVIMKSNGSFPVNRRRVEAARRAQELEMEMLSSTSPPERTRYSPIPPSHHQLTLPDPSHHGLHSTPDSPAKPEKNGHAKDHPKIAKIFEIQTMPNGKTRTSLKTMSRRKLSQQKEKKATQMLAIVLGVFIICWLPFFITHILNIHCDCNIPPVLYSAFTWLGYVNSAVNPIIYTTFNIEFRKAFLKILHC
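Calcium flux kinetic readout in an inducible HEK293 TREx D2 line plated overnight at 30 C. After 180 s compound exposure, an EC80 dopamine challenge follows with another 180 s kinetic read to detect antagonism.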
D2 PAM-1 = positive allosteric modulators of human D2 dopamine receptor; 0.23% of 360,000 active; potentiation, % (no concentration beside the values); DiscoveRx D2 beta-arrestin cells, luminescence, 90 min; 100% = 57 uM dopamine signal; P14416; AID 624464; in the data active means potentiation above about 50%; inconclusive means mostly about 30% to 49%
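PathHunter D2 cells, attached overnight at 37 deg C, received compound in DMSO plus dopamine at EC20 (50 nM final) for 90 min at 37 deg C. Beta-arrestin recruitment was read as luminescence after 1 h with detection reagent at ambient temperature.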
D2 ag-1 = activates the human D2 dopamine receptor; P14416; HEK293 T-REx D2 cells, calcium flux agonist mode; activation, % at 2 µM; 0.53% of 340,000 active; AID 485358;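 active means activation over 3 SD above normal in the single-dose calcium agonist read, cut at about 30% in these data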
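Tetracycline-induced HEK293 T-REx cells with force-coupled D2 receptor, plated overnight at 30 C, loaded with no-wash calcium dye. After a 10 s baseline, compound was pin-added and calcium flux read kinetically for 180 s; calcium rises flagged agonists.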
D2 PAM-2 = positively modulates the human D2 dopamine receptor allosterically; P14416; HEK293 T-REx D2, calcium flux, EC20 dopamine potentiation; potentiation, % at 10 µM; 0.34% of 340,000 active; AID 485347;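 active means potentiation over 3 SD above the plate norm, cut at about 30% in these data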
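Potentiation of an EC20 dopamine calcium response is measured in a force-coupled, tetracycline-inducible Hek293 Trex D2 line. Compound-only kinetic reads over 180 s flag agonists before dopamine addition.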
D2 ag-2 = activates the human D2 dopamine receptor; activation, % (test concentration not listed); P14416; DiscoveRx PathHunter D2 beta-arrestin, luminescence, 90 min; 100% = 57 uM dopamine signal; 0.084% of 360,000 active; in the data active means activation above about 40%; inconclusive means between about 15% and that limit
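DiscoveRx PathHunter D2 beta-arrestin cells (2,100/well) attached overnight, then compound-stimulated 90 min at 37 C in HBSS/10 mM HEPES/0.1% Tween-20 buffer; beta-galactosidase complementation read by luminescence after 1 h at ambient temperature. Dopamine 57 uM final (EC100) as control.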
Each line names hits and unclear results; the compound was inactive in the other large screens; ! = a repeat was not active. In the library only some 2.4% were active in any assay of this set; here they are far more common.

CCOC(=O)c1cc(NC(=O)c2ccc(OC)cc2)c(=O)n2c1oc1ccc(Cl)cc12	none (no result: D2 antag, D2 PAM-1, D2 ag-2)
CCC(C)NC(=O)C(CCSC)NC(=O)c1ccccc1 (configuration not stated)	none
O=S(=O)(CCN1CCCCC1)CCS(=O)(=O)CCN1CCCCC1	none (no result: D2 antag, D2 ag-1, D2 PAM-2)
Cc1ccc(OCC(=O)Nc2ccc(O)c(-c3nc4ccccc4o3)c2)cc1	D2 PAM-2 32.1
CCC(C)(C)NC(=O)c1ccc2c(c1)S(=O)(=O)c1ccccc1C2=O	D2 PAM-1 71.1
NC(=S)NNC(=O)C12CC3CC(CC(C3)C1)C2	D2 antag 44, D2 ag-1 62
COc1ccc2c(C)cc(SCc3c(C)noc3C)nc2c1	D2 antag 31
CN(C)S(=O)(=O)c1cccc(NC(=O)c2ccc(OC(F)(F)F)cc2)c1	D2 antag 46
Cc1ccc(-c2nn(CC(=O)NCc3ccccc3)c3c2cnc2ccc(F)cc23)cc1C	none (no result: D2 antag, D2 PAM-1, D2 ag-2)
Cc1cccc(NC(=O)c2cn(-c3ccccc3)nc2-c2ccccc2)c1	D2 antag 40.3
O=C(C1CCN(CC2CC=CCC2)CC1)N(CCc1ccccc1)Cc1ccccc1 (configuration not stated)	none
COCCCNC(=O)c1c(NC(=O)c2cc(=O)c3ccccc3o2)sc2c1CCCC2	none (no result: D2 antag, D2 PAM-1, D2 ag-2)
COc1cccc(NC(=O)CN(C)C(=O)CSc2nc(C)cc(C)n2)c1	D2 antag 41.0
CCOc1ccc(-c2nc(-c3ccccc3C)no2)cc1	D2 antag 52.9 (no result: D2 PAM-1, D2 PAM-2, D2 ag-2)
CCN(CC)C(=O)Cn1c(=O)n(CC(=O)N2CCCCC2)c(=O)c2sccc21	D2 antag 33
CCOc1ccc(NC(=O)CCN2CCN(C)CC2)cc1	none
O=S1(=O)CCC(NS(=O)(=O)c2cccc3cccnc23)C1 (configuration not stated)	D2 PAM-2 34.2
COc1ccc(CN2CCC(C(=O)Nc3ccc(Oc4ccccc4)nc3)CC2)cc1F	none
CC(NC(=O)C1CCCN1C(=O)OC(C)(C)C)C(=O)OCc1ccccc1 (configuration not stated)	none (no result: D2 antag, D2 ag-1, D2 PAM-2)
CCc1ccccc1Nc1nc2ccccc2n2cnnc12	none (no result: D2 antag, D2 PAM-1, D2 ag-2)
S=C(Nc1ccc(Cl)c(Cl)c1)NC1CCN(Cc2ccccc2)CC1	D2 antag 45
COC(=O)c1ccc(/C=C/c2c(-c3ccc(OC)cc3)oc3ccccc23)cc1	D2 antag 47.0
Cc1ccc(C)c(N2CCN(C(=O)CCn3c(=O)c4cccn4c4cccnc43)CC2)c1	none (no result: D2 antag, D2 PAM-1, D2 ag-2)
O=C(NC1CCCCCC1)c1ccc(CS(=O)c2cccc(Cl)c2)o1 (configuration not stated)	none (no result: D2 antag, D2 PAM-1, D2 ag-2)
CCCNC(=O)Cn1c(=O)n(CC(=O)N2CCCCC2)c(=O)c2sccc21	none
COc1ccc(NC(=O)CN(C)C(=O)CCSc2ccc(F)cc2)cc1	D2 antag 33.7
CNc1c(NC(=O)c2ccc(OC)c(OC)c2)c(=O)oc2ccccc12	none (no result: D2 antag, D2 PAM-1, D2 ag-2)
CC1CN(S(=O)(=O)c2ccc(F)cc2)C(C)N1C(=O)N1CCOCC1 (configuration not stated)	D2 antag 32
COC(=O)c1ccccc1NC(=O)NCc1ccc2c(c1)OCO2	D2 antag 34.4
CCCCCCN1C=CC(=C/C=C(\C#N)C(=O)OCC)C=C1	D2 ag-1 43.1
O=C(CSc1nc(-c2ccc(F)cc2)[nH]c1-c1ccccc1)Nc1ccccc1	none (no result: D2 antag, D2 PAM-1, D2 ag-2)
Cc1ccc2c(nc3s/c(=C\c4ccc(-c5ccccc5C(=O)O)o4)c(=O)n32)c1C	D2 ag-1 40
Cc1ccccc1OCCN1CCC(Cc2ccccc2)CC1	D2 antag 46
Cc1ccc(-c2nc(S(=O)(=O)c3ccc(Cl)cc3)c(N3CCCCC3)o2)cc1	none (no result: D2 antag, D2 PAM-1, D2 ag-2)
CCOc1cc(C(=O)NCc2ccc3c(c2)CCN3C(=O)c2ccc(F)cc2)cc(OCC)c1OCC	none (no result: D2 antag, D2 PAM-1, D2 ag-2)
CCOc1ccc(NC(=O)c2c(C)oc3nc(C)nc(N4CCOCC4)c23)cc1	none (no result: D2 antag, D2 PAM-1, D2 ag-1, D2 ag-2)
COc1ccc(/C=C/C(=O)Nc2ccccc2C(F)(F)F)cc1	none
O=C(O)c1cn(-c2ccccc2)nc1-c1cccnc1	none
COc1ccc(C(=O)N2CCN(S(=O)(=O)c3ccc(Cl)cc3)CC2)cc1OC	none
Cc1cc(C)c(NC(=O)C2CCN(S(=O)(=O)c3c(C)noc3/C=C/c3ccccc3F)CC2)c(C)c1	none (no result: D2 antag, D2 PAM-1, D2 ag-2)
COc1ccccc1C(=O)N/N=C/C(C)=C/c1ccccc1	D2 antag 74.6
O=C(CCN1CCc2ccccc2C1)Nc1ccc2c(c1)OCO2	D2 antag 58.5
O=C(Nc1ccc(O)c2c(=O)cc(-c3ccccc3Cl)oc12)c1cccc(Cl)c1	none
Cc1ccc(CSc2nc3ccccc3c(=O)n2C)cc1	D2 antag 33.6
COc1ccccc1C(O)P(=O)(OC(C)C)c1ccc(N(C)C)cc1 (configuration not stated)	D2 antag 31
COc1cc(C(=O)Nc2ccc(C)cc2)c2ccccc2n1	none
CC1Cc2ccccc2N1C(=O)Cn1cc([N+](=O)[O-])cn1 (configuration not stated)	D2 antag 39
COc1cc(NC(=O)c2ccccc2-n2cnnn2)cc(OC)c1	none
COc1ccc(C(=O)NCC(C)C)c(OC)c1	D2 PAM-2 44.3
Cc1ccc(Cn2c(C)c3cnn(CC(=O)N4CCN(c5ccc(F)cc5)CC4)c(=O)c3c2C)cc1	none (no result: D2 antag, D2 PAM-1, D2 ag-2)
CC(C)C(=O)N1c2nc(C(C)C)nn2C2(CCCCC2)[C@@H]2CCCC[C@@H]21	none (no result: D2 antag, D2 PAM-1, D2 ag-1, D2 ag-2)
COc1ccc(-c2cc(C(=O)Nc3ccc4c(c3)OCO4)no2)cc1	D2 PAM-2 31!
Cc1cccc(C)c1OCc1n[nH]c(=S)n1N	D2 antag 43
CCOC(=O)c1cc2c(=O)n3ccccc3nc2n(CC2CCCO2)c1=NC(=O)c1cccc(C)c1 (configuration not stated)	none (no result: D2 antag, D2 PAM-1, D2 ag-2)
O=C(CN1CCCC1)NC(c1ccccc1)c1ccccc1	none
COc1ccc(C)cc1NC(=O)C(=O)NCCc1csc(-c2ccc(C)cc2)n1	none (no result: D2 antag, D2 PAM-1, D2 ag-2)
Fc1ccccc1N1CCN(c2ncnc3c2nc2n3CCCCC2)CC1	none (no result: D2 antag, D2 PAM-1, D2 ag-2)
